An excerpt weighted towards active compounds, which were near 17% of everything screened.
S2 tox = cell viability loss in ATXN counter-screen; Potency, µM (doses to about 56.7 µM), most hits filed as cytotoxic; S2 cells (HEK-293 line with an ATXN2-luciferase reporter) viability, CellTiter-Fluor protease fluorescence, 24 h; 0.49% of 400,000 active; also: nearly all actives have a fitted effect of over 40% in size
TGFb inhibitor = inhibitors of TGF-b signaling; HepG2 CAGA-GFP TGF-b/SMAD3 reporter, GFP fluorescence, 18 h; TGF-beta stimulated, 500 pg/mL final; Potency, µM (doses to about 46.1 µM), inactives show top-dose activity, negative = inhibition, usual class: inhibitors; AID 588855; 1.2% of 410,000 active; also: % is scaled to controls: 0 for no effect and ±100 for the full control effect; nearly all actives have a fitted effect of over 65% in size
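Inhibition was scored as loss of TGF-beta-induced (500 pg/mL final, 18 hours, 37 degrees C) GFP in HEPG2 cells carrying a CAGA-GFP reporter, in DMEM with 1% FBS. Well GFP was summed per cell; Activity was normalised to unstimulated and stimulated DMSO wells, then concentration-response fitting.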
TDP1 cell noCPT = qHTS for Inhibitors of human tyrosyl-DNA phosphodiesterase 1 (TDP1): qHTS in cells in absence of CPT; DT40 Tdp1-/- hTDP1 cells, no CPT, ATP luminescence, 48 h; Potency, µM (titrated, usually from 46.2 µM), for inactives: at the highest dose activity change, negative = growth inhibition, actives largely listed as inhibitors; 15% of 420,000 active; AID 686978, 2013; also: % is scaled to controls: 0 for no effect and ±100 for the full control effect; nearly all actives have a fitted effect of over 55% in size
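No-CPT arm: Tdp1-/-;hTDP1 DT40 cells (400/well) plus compounds, incubated ≥48 hr at 37 °C. Readout CellTiter-Glo luminescence.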
TDP1 cell CPT = DT40-hTDP1 cell growth loss with CPT | chicken DT40 Tdp1-/-;hTDP1 cells + 20 nM CPT, ATP luminescence, 48 h | Potency, µM (series often up to 46.2 µM), without a hit: top-dose activity change, negative = growth inhibition, actives largely listed as inhibitors | 12% of 420,000 active; also: % is scaled to controls: 0 for no effect and ±100 for the full control effect; nearly all actives have a fitted effect of over 55% in size
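Chicken DT40 Tdp1-/- cells stably complemented with human TDP1 were seeded at 400 cells/well in medium containing 20 nM camptothecin, exposed to pin-transferred compounds, and grown at 37 °C for at least 48 hr. Viability was read as ATP luminescence.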
HepG2 viability = counter-screen for TGF-b inhibitors: cytotoxicity in HepG2 cells; HepG2 CAGA-GFP viability, ATP luminescence, 18 h; Potency, µM (series often up to 46.1 µM), inactives show top-dose activity change, negative = cytotoxicity, actives largely listed as cytotoxic; 0.76% of 410,000 active; AID 588856
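HepG2 CAGA-GFP cells (1000/well, DMEM with 1% FBS) received compound, then TGF-beta at 500 pg/mL final, and were incubated 18 hours at 37 degrees C. Viability was read by CellTiter-Glo luminescence. Media-only wells were set as complete cell-killing and DMSO as no toxicity.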
ATXN2 expr inh = ATXN2 expression inhibition. HEK-293 ATXN2-luciferase reporter, luminescence, 24 h. Potency, µM (doses to about 57 µM), for the others: top-dose activity change, negative = inhibition, hits mostly inhibitors. 0.72% of 360,000 active. AID 1745845; also: % is scaled to controls: 0 for no effect and ±100 for the full control effect; nearly all actives have a fitted effect of over 55% in size
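ATXN2-luciferase reporter cells (luciferase flanked by upstream and downstream ATXN2 gene portions) were treated 24 h at 37 °C with compounds at up to 57 uM. SteadyGlo luminescence gave expression; GF-AFC fluorescence gave viability.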
An asterisk follows results filed as active; i = inactive; u = inconclusive; x = no result given; ! = not active in a repeat; [ ] = another dose, or the depositor's remark. Calls follow the shape of the dose curve; as a rule, active = well fitted curve in the direction sought with a large enough effect; inconclusive = small, poorly fitted or top-dose-only effect, or another doubt; inactive = no such curve, though single readings can be large; an effect the other way counts as inactive or inconclusive. Potency is read from the fitted curve at half-maximal effect.

SMILES	S2 tox	TGFb inhibitor	TDP1 cell noCPT	TDP1 cell CPT	HepG2 viability	ATXN2 expr inh
CCc1c(C)nc2ncnn2c1N1CCC(C(=O)Nc2ccc(C)cc2)CC1	i	-26%	15µM*	21µM*	-9%	u
CN(C)c1ccc(-c2ccnc3c2CC(C)(C(=O)NCc2ccco2)O3)cc1 (stereo not given)	u	-23%	6.5µM*	4.1µM*	-17%	0%
CSCc1c(C(=O)NCCc2ccccn2)oc2ccccc12	i	-21%	-26%	6%	-24%	3%
Cc1cccc(NC(=O)CCNS(=O)(=O)c2ccc3[nH]c(=O)oc3c2)c1	i	-10%	2%	15%	-11%	x
O=C(COc1ccc(C(=S)N2CCOCC2)cc1Cl)Nc1ccccc1Cl	i	-8%	-19%	-22%	-55%	-4%
O=C(Nc1nc2cc3c(cc2s1)OCCO3)c1ccco1	u	8%	16µM*	12µM*	-64%	8.9µM*
CCc1nnc(NC(=O)CSc2nccn2-c2ccc(OC)cc2)s1	x	-24%	-9%	u	-20%	x
CC(=O)Nc1cccc(C(=O)N/N=C/c2c[nH]c3ccccc23)c1	i	12%	-12%	9%	-20%	20%
Nc1ncc(-c2ccccc2)c(-c2ccc(OCc3ccccc3)cc2O)n1	i	u	u	u	18µM*	-7%
Cc1nc(N2CCN(C(=O)c3ccco3)CC2)c2oc3ccccc3c2n1	i	2%	21µM*	15µM*	-9%	u
Cc1ccc(N2C(=O)CC3(CC4C=CC3C4)C2=O)cc1 (stereo not given)	i	25%	-7%	2%	-5%	13%
CC1CN(C(=O)COC(=O)c2ccc3ccccc3c2)CC(C)O1 (stereo not given)	i	6%	1%	10%	3%	x
CC1=C(C(N)=O)C(c2ccc(C)cc2)n2nc(SCc3ccccc3F)nc2N1 (stereo not given)	i	u	-14%	-20%	-2%	-1%
CCN(C(=O)COC(=O)C1CCN(S(=O)(=O)c2ccc3c(c2)OCCO3)CC1)C1CCS(=O)(=O)C1 (stereo not given)	i	19%	0%	0%	1%	7%
CC1(C)OC2OC(C(=O)N/N=C/c3ccccc3F)C3OC(C)(C)OC3C2O1 (stereo not given)	i	0%	-3%	1%	-4%	1%
CC(C)CN(C(=O)COc1ccc([N+](=O)[O-])cc1)c1c(N)n(CC(C)C)c(=O)[nH]c1=O	i	1%	-7%	-10%	5%	1%
CC(C)(C)[C@@H]1C=C(C(N)=O)O[C@H](OCCCCO)C1	i	3%	-8%	4%	3%	3%
O=C(c1ccc(COc2c(F)c(F)c(F)c(F)c2F)o1)N1CCOCC1	i	7%	u	-18%	-1%	1%
COc1ccc(NC(=O)C(c2ccc(C#N)cc2)n2c(=O)c(-c3cc4ccccc4[nH]3)nc3ccccc32)cc1 (stereo not given)	x	x	15µM*	21µM*	x	x
CCC1CN(C(=O)N2CCC(C(=O)NCc3ccc(C)o3)CC2)c2cc(C)ccc2O1 (stereo not given)	i	u	u	16µM*!	-1%	-17%
Cc1ccccc1Cc1c(C)nc2nc(SCC(=O)NCCCN3CCCCC3)nn2c1C	i	15%	-18%	-5%	-12%	-19%
NC(=O)c1cccc(-c2cc(Nc3ccc(OC(F)(F)F)cc3)ncn2)c1	u	u	15µM*	u	-25%	u
CCCCCCCC(=O)NNC(=O)c1c(O)c2ccccc2n(CCC)c1=O	i	-5%	23µM*	u	-1%	0%
CC1CCCCC1NC(=O)C1CCC(CNc2c(N3CCCCC3)c(=O)c2=O)CC1 (stereo not given)	i	4%	2%	-7%	18%	1%
CCOc1ccc(-n2c(SCC(=O)N3CCCCCC3)nc3c([nH]c4ccccc43)c2=O)cc1	i	-11%	23µM*	21µM*	-11%	-2%
SMILES	S2 tox	TGFb inhibitor	TDP1 cell noCPT	TDP1 cell CPT	HepG2 viability	ATXN2 expr inh
Cc1cnc(-n2ncc(C(=O)NCCc3cccnc3)c2C)nc1-c1cccs1	i	x	21µM*	-5%[9.04 µM]	x	x
COc1ccc(F)cc1-c1cc(NC=O)c2ncc(-c3cccc(C(F)(F)F)c3)n2c1	u	u	4.6µM*	5.2µM*	13µM*	-34%
CCC(Sc1ccc(Cl)cc1)C(=O)Nc1nnc(-c2cccc([N+](=O)[O-])c2)s1 (stereo not given)	i	3%	13µM*	u	-2%	-21%
Cc1cc(O)c(C2=Nc3ccccc3SC(c3ccc(Cl)cc3)C2)c(=O)o1 (stereo not given)	i	u	7.3µM*	5.2µM*	7%	72%
COc1ccc(Cn2cc(CN3CC(N(C)C)CS3(=O)=O)nn2)cc1 (stereo not given)	i	x	0%	-9%	x	4%
CC(C)Oc1ccc(C(CCNCc2ccc(O)cc2)c2ccccc2)cc1 (stereo not given)	x	14µM*	4.1µM*	5.8µM*	-92%	u
COCOCCn1cc(CN2CCS(=O)(=O)N(Cc3ccc(-c4ccc(F)nc4)cc3)C(CC(C)C)C2=O)nn1 (stereo not given)	i	-3%	u	u	-12%	-27%
Cc1noc(C(=O)N2CC3(C)CC2CC(C)(C)C3)c1Cl (stereo not given)	i	-17%	18µM*	u	-9%	-10%
COC(=O)c1ccccc1NC(=O)Cn1c(=O)n(CCCC(=O)NCCc2ccc(OC)c(OC)c2)c(=O)c2ccccc21	i	2%	-8%	-6%	-2%	5%
Cc1c(C)n(C)c2ccc(C(=O)NCCCN3CCCCC3)cc12	i	-2%	u	4%	-9%	-11%
COC(=O)c1ccc(-c2sc3nc(N4CCOCC4)c4c(c3c2N)CCCC4)o1	x	9%	26µM*	18µM*	-13%	-10%
Cc1ccc2nc(SC(Cc3cc(Cl)ccc3Cl)C(=O)O)[nH]c2c1 (stereo not given)	x	u	u	u	3%	x
O=C(CCCCCN1C(=O)c2cccc3cccc(c23)C1=O)NCc1cccnc1	i	-2%	u	2.9µM*	32%	-20%
COc1ccc(-n2c(=O)c(C)nc3cncnc32)cc1	x	x	-8%	11%	x	x
CN1c2ccccc2C(C)(C)C12CC(c1cccc(S(=O)(=O)N3CCCC3)c1)=NO2 (stereo not given)	i	-7%	16µM*	u	2%	99%

Bioassay records: PubChem, National Center for Advancing Translational Sciences (NCATS)
